Results published in PubChem BioAssay (NCATS).
Several values for one entry are separate records, joined by “and”; a condition that tells them apart may be missing. Equal values may be shown once. Inconclusive results are not listed. Activity calls are given as the source filed them. Unless noted, calls follow the shape of the dose curve; as a rule, active = well fitted curve in the direction sought with a large enough effect; inconclusive = small, poorly fitted or top-dose-only effect, or another doubt; inactive = no such curve, though single readings can be large; an effect the other way counts as inactive or inconclusive.

How the values were obtained:
[1] = qHTS assay for small molecule disruptors of the mitochondrial membrane potential - 1 hr assay (AID 651754; calls by dose curve; also: % is scaled to controls: 0 for no effect and ±100 for the full control effect; nearly all actives have a fitted effect of over 35% in size)
Method in brief: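 Read-out: dye fluorescence at 490 nm ex/535 nm em (monomers) and 540 nm ex/590 nm em (aggregates) in HepG2 cells. Compound exposure 1 hr at 37C, followed by 30 min dye loading.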

[2] = qHTS assay for small molecule disruptors of the mitochondrial membrane potential - 5 hr assay (AID 651755; calls by dose curve; also: % is scaled to controls: 0 for no effect and ±100 for the full control effect; nearly all actives have a fitted effect of over 40% in size)
Method in brief: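 Read-out: ratiometric Mito-MPS fluorescence, green monomer (ex 490/em 535) vs red mitochondrial aggregate (ex 540/em 590). HepG2 cells treated 5 hr at 37C before 30 min dye loading.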

[3] = molecular target: Tumor necrosis factor (Homo sapiens) (UniProt P01375); assay: qHTS assay to identify small molecules that stimulate Tumor Necrosis Factor-alpha (TNF-alpha) secretion (AID 651757; active = well fitted curve in the direction sought with a large enough effect in the signal ratio; the % refers to the signal ratio; also: 0% is about no effect)
Tumor necrosis factor (Homo sapiens), sequence (P01375 whole entry, looked up): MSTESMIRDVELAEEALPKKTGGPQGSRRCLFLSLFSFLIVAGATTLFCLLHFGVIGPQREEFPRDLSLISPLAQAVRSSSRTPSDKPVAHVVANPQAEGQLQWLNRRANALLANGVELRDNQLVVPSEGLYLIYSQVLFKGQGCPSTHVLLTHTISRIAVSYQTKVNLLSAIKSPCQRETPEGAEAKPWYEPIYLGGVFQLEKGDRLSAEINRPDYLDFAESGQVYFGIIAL
Method in brief: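 THP-1 cells, 3000/well; compound 17 hrs, 37 C; add cryptate/XL665 anti-TNF-alpha antibody pair; 3 hr RT; TR-FRET (HTRF) read of secreted TNF-alpha. Quantitative HTS format.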

[4] = qHTS assay for environmental chemicals that activate the Aryl hydrocarbon Receptor (AhR) signaling pathway (AID 651777); settings: 1A2-DRE human hepatoma cells, luciferase, 24 h; activation: stronger effect = higher value; also: % of control where 0% means no effect; nearly all actives have a fitted effect of over 15% in size
Method in brief: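 Stable CYP1A2 promoter/DRE-luciferase human hepatoma line treated 24 hr; One-Glo luminescence, 30 min RT.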

[5] = molecular target: Peroxisome proliferator-activated receptor alpha (Homo sapiens) (UniProt Q07869); assay: qHTS assay for small molecule agonists of the peroxisome proliferator-activated receptor alpha (PPARalpha) signaling pathway (AID 651778); settings: PathHunter PPARalpha complementation, chemiluminescence, 6 h; stronger effect = higher value; also: % of control where 0% means no effect
Peroxisome proliferator-activated receptor alpha (Homo sapiens), sequence (Q07869 whole entry, looked up, the tested form may be a part): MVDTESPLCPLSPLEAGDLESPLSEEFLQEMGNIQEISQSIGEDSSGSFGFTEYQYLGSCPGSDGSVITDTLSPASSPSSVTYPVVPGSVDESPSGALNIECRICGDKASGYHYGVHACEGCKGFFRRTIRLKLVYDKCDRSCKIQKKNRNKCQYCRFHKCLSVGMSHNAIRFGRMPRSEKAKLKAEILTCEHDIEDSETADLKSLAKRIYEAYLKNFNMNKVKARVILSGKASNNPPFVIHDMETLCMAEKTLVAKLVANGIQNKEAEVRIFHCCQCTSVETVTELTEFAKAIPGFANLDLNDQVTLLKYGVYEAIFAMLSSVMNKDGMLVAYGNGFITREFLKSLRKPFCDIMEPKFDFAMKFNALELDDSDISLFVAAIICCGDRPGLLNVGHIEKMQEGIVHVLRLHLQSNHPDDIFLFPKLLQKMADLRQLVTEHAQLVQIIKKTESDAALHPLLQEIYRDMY
Method in brief: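 Enzyme-fragment complementation assay in which ligand-bound PPARalpha translocates and forms an active enzyme that generates chemiluminescence. Cells were plated overnight, exposed to compound for 6 hr at 37 C, and then given detection reagent for 60 min at room temperature.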

[6] = qHTS assay for small molecule agonists of the antioxidant response element (ARE) signaling pathway measured by Nrf2-dependant transcriptional activity (AID 720636; active = well fitted curve in the direction sought with a large enough effect in the repeat runs; an effect the other way counts as inactive or inconclusive;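 also: HepG2 cells with an ARE-driven luciferase reporter; % of control where 0% means no effect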)
Method in brief: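 Reporter gene assay, HepG2 ARE-luc: 16 hr compound, 37 C, 5% CO2; read-out luciferase luminescence.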

[7] = qHTS assay for small molecule antagonists of the retinoid-related orphan receptor gamma (ROR-gamma) signaling pathway - cell viability counter screen (AID 720652; active = well fitted curve in the direction sought with a large enough effect in the repeat runs; an effect the other way counts as inactive or inconclusive;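 also: CHO reporter cells with doxycycline-induced ROR-gamma expression; series mostly up to about 92 µM; compound exposure lasted 16 hr before ATP read; % is scaled to controls: 0 for no effect and ±100 for the full control effect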)
Method in brief: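 CHO RORE-LUC/TET-ROR line, 1,000 cells/well, 37 C 5% CO2 5 hr; cpd or DMSO + doxycycline induction, 16 hr. CellTiter-Glo, 30 min RT, luminescence = ATP content.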

[8] = qHTS assay for small molecule agonists of the antioxidant response element (ARE) signaling pathway measured by Nrf2-dependant transcriptional activity - cell viability counter screen (AID 720653; active = well fitted curve in the direction sought with a large enough effect in the repeat runs; an effect the other way counts as inactive or inconclusive; also: % is scaled to controls: 0 for no effect and ±100 for the full control effect); settings: ARE-bla HepG2 viability, CellTiter-Glo ATP luminescence, 16 h; stronger effect = lower value
Method in brief: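 ARE-bla HepG2 cells treated with compounds for 16 h at 37C; this counter screen measures viability as intracellular ATP by CellTiter-Glo luminescence after 30 min at room temperature.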

[9] = qHTS assay for cell viability of HEK293 cells (AID 743288); settings: ATP luminescence (CellTiter-Glo), 18 h, stronger effect = lower value; also: % is scaled to controls: 0 for no effect and ±100 for the full control effect; nearly all actives have a fitted effect of over 50% in size
Method in brief: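 Readout is luciferase-coupled ATP content (CellTiter-Glo luminescence, 30 min room temperature) as a measure of metabolically competent cells. Parental HEK293 cells were plated 5 h or more before compound addition, then treated 18 h at 37 C.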

[10] = qHTS assay for cell viability of the p53RE-bla HCT-116 cell line (AID 743292); also: % is scaled to controls: 0 for no effect and ±100 for the full control effect; nearly all actives have a fitted effect of over 55% in size
Method in brief: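 Readout: CellTiter-Glo luminescence after 30 min RT. Treatment: compounds in DMSO, 16 h, 37 C. Cells: CellSensor p53RE-bla HCT-116, 4,000/well, preincubated 5 h.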

[11] = molecular target: Nuclear receptor subfamily 1 group I member 2 (Rattus norvegicus) (UniProt Q9R1A7); assay: qHTS assay for small molecule activators of the rat pregnane X receptor (rPXR) signaling pathway (AID 651751; call rule not given here; also: 0% is about no effect); settings: rPXR reporter cells, luciferase (One-Glo), 24 h
Nuclear receptor subfamily 1 group I member 2 (Rattus norvegicus), sequence (Q9R1A7 whole entry, looked up): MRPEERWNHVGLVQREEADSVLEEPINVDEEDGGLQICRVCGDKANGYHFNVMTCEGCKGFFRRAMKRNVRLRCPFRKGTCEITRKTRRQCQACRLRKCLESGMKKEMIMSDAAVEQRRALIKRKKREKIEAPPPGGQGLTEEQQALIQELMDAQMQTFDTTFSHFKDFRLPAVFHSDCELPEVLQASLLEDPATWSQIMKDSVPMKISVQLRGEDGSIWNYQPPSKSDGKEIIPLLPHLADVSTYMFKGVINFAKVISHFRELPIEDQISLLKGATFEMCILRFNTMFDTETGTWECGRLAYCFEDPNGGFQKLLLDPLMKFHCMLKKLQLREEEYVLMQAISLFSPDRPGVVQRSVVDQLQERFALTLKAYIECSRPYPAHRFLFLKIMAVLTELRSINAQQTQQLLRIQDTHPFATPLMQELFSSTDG

[12] = qHTS assay for small molecule activators of the human pregnane X receptor (PXR) signaling pathway (AID 720659; call rule not given here; also: 0% is about no effect)
[13] = molecular target: Nuclear receptor ROR-gamma (Homo sapiens) (UniProt P51449); assay: qHTS assay for small molecule antagonists of the retinoid-related orphan receptor gamma (ROR-gamma) signaling pathway (AID 651802);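 also: CHO cells with doxycycline-induced ROR-gamma expression; luciferase reporter luminescence driven by ROR response element; series mostly up to about 92 µM; % is scaled to controls: 0 for no effect and ±100 for the full control effect; nearly all actives have a fitted effect of over 60% in size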
Nuclear receptor ROR-gamma (Homo sapiens), sequence (P51449 whole entry, looked up): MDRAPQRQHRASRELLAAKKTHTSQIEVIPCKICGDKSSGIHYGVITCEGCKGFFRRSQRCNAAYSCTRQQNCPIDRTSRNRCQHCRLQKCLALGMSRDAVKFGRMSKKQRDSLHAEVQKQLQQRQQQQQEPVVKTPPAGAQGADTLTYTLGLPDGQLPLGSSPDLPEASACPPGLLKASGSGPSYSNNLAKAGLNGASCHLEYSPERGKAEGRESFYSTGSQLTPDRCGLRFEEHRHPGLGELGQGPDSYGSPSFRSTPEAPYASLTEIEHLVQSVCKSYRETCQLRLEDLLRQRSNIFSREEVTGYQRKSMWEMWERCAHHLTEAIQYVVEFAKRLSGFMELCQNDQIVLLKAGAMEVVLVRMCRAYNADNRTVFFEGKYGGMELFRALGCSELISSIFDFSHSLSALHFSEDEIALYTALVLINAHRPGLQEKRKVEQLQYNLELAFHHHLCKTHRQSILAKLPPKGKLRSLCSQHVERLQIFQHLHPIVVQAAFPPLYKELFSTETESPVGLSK
Method in brief: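 Luciferase read-out: ONE-Glo luminescence after 30 min at room temperature, following 16hr doxycycline induction at 37C, 5% CO2 of CHO cells with TET-inducible ROR and RORE-LUC reporter; decreased luminescence = reduced reporter activity.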

NC(N)=S
inactive: Potency [1] | Potency [2] | Potency [3] | activation [4] 0.321% | max response [5] -4.91% | outcome [6] | Potency [7] | max response [8] -0.0983% | max response [9] -3.49% | Potency [10] | max response [11] -3.24% | outcome [12]

FB(F)F
inactive: Potency [1] | Potency [2] | Potency [3] | activation [4] -0.371% | max response [5] -1.82% | outcome [6] | Potency [7] | max response [8] 3.97% | max response [9] -1.64% | Potency [10] | max response [11] -0.777% | outcome [12]

Nc1cccc(S(=O)(=O)O)c1
inactive: Potency [1] | Potency [2] | Potency [3] | activation [4] -0.739% | max response [5] -1.84% | Potency [13] | outcome [6] | max response [8] 8.17% | max response [9] 0.367% | Potency [10] | max response [11] 7.17%

CC(=O)Nc1cccc(N)c1
inactive: Potency [1] | Potency [2] | Potency [3] | activation [4] -0.0665% | max response [5] -7.63% | Potency [13] | outcome [6] | max response [8] 1.46% | max response [9] 8.3% | Potency [10] | max response [11] -0.641% | outcome [12]

Oc1c(Cl)ccc(Cl)c1Cl
inactive: Potency [1] | Potency [2] | Potency [3] | activation [4] -0.586% | max response [5] 6.63% | outcome [6] | Potency [7] | max response [8] 0.617% | max response [9] 4.44% | Potency [10] | max response [11] 0.125% | outcome [12]

Nc1c(Cl)cc(Cl)cc1Cl
inactive: Potency [1] | Potency [2] | Potency [3] | activation [4] -0.694% | max response [5] -2.57% | outcome [6] | Potency [7] | max response [8] -2.36% | max response [9] -2.95% | Potency [10] | max response [11] -2.23% | outcome [12]

NC(=O)CCCCC(N)=O
inactive: Potency [1] | Potency [2] | Potency [3] | activation [4] -0.919% | Potency [13] | outcome [6] | Potency [7] | max response [8] -6.44% | max response [9] 10.2% | Potency [10] | max response [11] 1.18% | outcome [12]

O=C(O)CNC(=O)c1ccc([N+](=O)[O-])cc1
inactive: Potency [1] | Potency [2] | Potency [3] | activation [4] 0.908% | max response [5] -1.61% | outcome [6] | Potency [7] | max response [8] 1.63% | max response [9] -4.53% | Potency [10] | max response [11] 1.39% | outcome [12]

Cc1ccc2ncccc2c1
inactive: Potency [1] | Potency [2] | Potency [3] | activation [4] 3.02% | Potency [13] | outcome [6] | Potency [7] | max response [8] 5.85% | max response [9] -3.3% | Potency [10] | max response [11] 2.4% | outcome [12]

Cc1cc(C)cc(O)c1
inactive: Potency [1] | Potency [2] | Potency [3] | activation [4] -0.55% | max response [5] -2.86% | Potency [13] | outcome [6] | max response [8] -0.981% | max response [9] -5.39% | Potency [10] | max response [11] -0.901% | outcome [12]

CCCCN(CCO)CCCC
inactive: Potency [1] | Potency [2] | Potency [3] | activation [4] -0.692% | Potency [13] | outcome [6] | Potency [7] | max response [8] -4.16% | max response [9] -7.26% | Potency [10] | max response [11] 1.69% | outcome [12]

CC(C)(C)OCC1CO1 (stereo unspecified)
inactive: Potency [1] | Potency [2] | Potency [3] | activation [4] 2.26% | max response [5] -5.74% | Potency [7] | max response [8] 11% | max response [9] -0.898% | Potency [10] | max response [11] 0.0184% | outcome [12]

S=C([S-])NCCNC(=S)[S-].[Zn+2]
inactive: Potency [1] | Potency [2] | Potency [3] | activation [4] 0.897% and 8.85% and 0.332% | max response [5] -15.1% and -9.87% and -6.7% | Potency [13] | Potency [7] | max response [8] -3.47% and -31.7% and -9.84% | max response [9] 1.36% and -44.1% and -10.7% | Potency [10] | max response [11] -5.53% and -7.82% and -4.11%

CC/C=C1/OC(=O)c2ccccc21
inactive: Potency [1] | Potency [2] | Potency [3] | activation [4] 0.751% | Potency [13] | outcome [6] | Potency [7] | max response [8] 4.48% | max response [9] -15.4% | Potency [10] | max response [11] -1.09% | outcome [12]

O=P(O)(OCc1ccccc1)OCc1ccccc1
inactive: Potency [1] | Potency [2] | Potency [3] | activation [4] 1.44% | max response [5] 1.76% | outcome [6] | Potency [7] | max response [8] 2.28% | max response [9] -11.9% | Potency [10] | max response [11] 3.16% | outcome [12]

CCCCOCCOCCOCCCC
inactive: Potency [1] | Potency [2] | Potency [3] | activation [4] -0.359% | Potency [13] | outcome [6] | Potency [7] | max response [8] 10.5% | max response [9] 3.02% | Potency [10] | max response [11] -1.56% | outcome [12]

Cc1ccccc1Br
inactive: Potency [1] | Potency [2] | Potency [3] | activation [4] -0.782% | max response [5] -3.06% | Potency [13] | outcome [6] | max response [8] -8.12% | max response [9] -0.991% | Potency [10] | max response [11] -1.24% | outcome [12]
